Assay results from PubChem BioAssay.
Active and inactive are the calls of the source.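 The calls were made as follows: active = compounds killing one labelled cell type while sparing the other, by normalised counts and ratio limits, not self-fluorescent; inactive = the rest.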

Assay: differential killing of epithelial or mesenchymal cells, primary screen, imaging, PC-3E GFP, TEM4-18 mCherry, co-culture (AID 1345086);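 also: cells exposed to compound for 72 h before imaging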;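 as to red/green cell ratio (normalised): normalised mesenchymal count divided by normalised epithelial count so high means epithelial killing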
Settings: imaging cell counts, at 1 µM; for red/green cell ratio (normalised): actives lie on both sides, counts scaled to control wells, 1 = unselective
[1] = measured here: epithelial PC-3E GFP cell survival
[2] = measured here: mesenchymal TEM4-18 mCherry cell survival

## COc1c(N2CC[C@@H](CN)C2)c(F)cc2c(=O)c(C(=O)O)cn(CCCN3C(=O)c4ccccc4C3=O)c12
  red/green cell ratio (normalised): 1.07 (inactive)
[1]
  normalised cell number: 1.03
[2]
  normalised cell number: 1.1

## O=C(NCC[C@H](O)C(=O)O)OCc1ccccc1
  red/green cell ratio (normalised): 1.04 (inactive)
[1]
  normalised cell number: 1.09
[2]
  normalised cell number: 1.14

## CC(=O)OCC[C@H](C)CCC=C(C)C
  red/green cell ratio (normalised): 1.13 (inactive)
[1]
  normalised cell number: 1
[2]
  normalised cell number: 1.13

## CO[C@H]1OC2COC(c3ccccc3)OC2[C@H](OCc2ccccc2)[C@@H]1OCc1ccccc1 (stereo not given in full)
  red/green cell ratio (normalised): 1 (inactive)
[1]
  normalised cell number: 1.15
[2]
  normalised cell number: 1.15

## CC1(C)C[C@]2(C)CC(=O)O[C@H]3OC(=O)[C@@H]4CC[C@@H]1[C@]342
  red/green cell ratio (normalised): 0.92 (inactive)
[1]
  normalised cell number: 1.05
[2]
  normalised cell number: 0.96

## O=C1OCC[C@@H]1Oc1ccc(Oc2cnc3ccc(Cl)cc3n2)cc1
  red/green cell ratio (normalised): 0.83 (inactive)
[1]
  normalised cell number: 1.22
[2]
  normalised cell number: 1.01

## C[C@@H]1CC[C@H]2[C@@H](C)C(O)O[C@@H]3O[C@]4(C)CC[C@@H]1[C@]32OO4 (stereo not given in full)
  red/green cell ratio (normalised): 0.74 (inactive)
[1]
  normalised cell number: 1.16
[2]
  normalised cell number: 0.85

## CO[C@H]1C[C@H](O[C@H]2[C@H](C)[C@@H](O[C@@H]3O[C@H](C)C[C@H](N(C)C)[C@H]3O)[C@@H](C)C[C@]3(CO3)C(=O)[C@H](C)[C@@H](O)[C@@H](C)[C@@H](C)OC(=O)[C@@H]2C)O[C@@H](C)[C@@H]1O
  red/green cell ratio (normalised): 0.92 (inactive)
[1]
  normalised cell number: 1.06
[2]
  normalised cell number: 0.97

## COC(=O)c1cc(Br)ccc1Cl
  red/green cell ratio (normalised): 1.04 (inactive)
[1]
  normalised cell number: 1.12
[2]
  normalised cell number: 1.17

## C=C(C)n1cc(C(=O)OC)c(=O)c2cc(F)c(F)c(OC)c21
  red/green cell ratio (normalised): 1.15 (inactive)
[1]
  normalised cell number: 0.99
[2]
  normalised cell number: 1.14

## CC1COc2c(N)c(F)cc3c(=O)c(C(=O)O)cn1c23 (stereo not given)
  red/green cell ratio (normalised): 0.95 (inactive)
[1]
  normalised cell number: 1.07
[2]
  normalised cell number: 1.01

## C[C@@H]1CC[C@H]2C(C)(C)C3CC12CC[C@@]3(C)O (stereo not given in full)
  red/green cell ratio (normalised): 0.98 (inactive)
[1]
  normalised cell number: 0.93
[2]
  normalised cell number: 0.91

## CCC(CCC(C)[C@H]1CCC2C3CC=C4C[C@@H](OC(C)=O)CC[C@]4(C)C3CC[C@@]21C)C(C)C (stereo not given in full)
  red/green cell ratio (normalised): 0.94 (inactive)
[1]
  normalised cell number: 1.1
[2]
  normalised cell number: 1.03

## COc1ccc2cc(C(C)=O)ccc2c1
  red/green cell ratio (normalised): 1.13 (inactive)
[1]
  normalised cell number: 0.99
[2]
  normalised cell number: 1.12

## C[C@H]1C[C@H](O)[C@H]2[C@@H](C=C[C@@](C)(O)[C@]2(C)C(=O)CCO)C1
  red/green cell ratio (normalised): 0.95 (inactive)
[1]
  normalised cell number: 0.32
[2]
  normalised cell number: 0.3

## CC(=O)O[C@H]1C[C@@]2(C)C(CCC3[C@@]4(C)C=CC(=O)[C@@H](C)C4[C@H](OC(C)=O)C(=O)[C@@]32C)/C1=C(/CCC=C(C)C)C(=O)O (stereo not given in full)
  red/green cell ratio (normalised): 0.99 (inactive)
[1]
  normalised cell number: 0.92
[2]
  normalised cell number: 0.91

## C=C1C2=C(C(=O)N1OC)[C@H](O)[C@](C)(O)[C@H](CCCCC)O2
  red/green cell ratio (normalised): 1.13 (inactive)
[1]
  normalised cell number: 1.01
[2]
  normalised cell number: 1.15

## COc1ccc(-c2coc3cc(OC)ccc3c2=O)cc1
  red/green cell ratio (normalised): 0.82 (inactive)
[1]
  normalised cell number: 1.34
[2]
  normalised cell number: 1.09

## COC(=O)c1c(Cl)nc(Cl)c2ccccc12
  red/green cell ratio (normalised): 1.07 (inactive)
[1]
  normalised cell number: 0.85
[2]
  normalised cell number: 0.91

## CCO[C@H]1OC(C(=O)OC)C(OC(=O)CCC(=O)O)[C@H](OC(=O)c2ccccc2)[C@@H]1OC(=O)c1ccccc1 (stereo not given in full)
  red/green cell ratio (normalised): 0.91 (inactive)
[1]
  normalised cell number: 1.18
[2]
  normalised cell number: 1.07

## COc1cccc(Oc2c(O)cc(C)cc2CC(=O)c2cc(C)cc(O)c2C(=O)c2c(O)cccc2O)c1C(=O)O
  red/green cell ratio (normalised): 1.1 (inactive)
[1]
  normalised cell number: 1.09
[2]
  normalised cell number: 1.21

## COc1cc(/C=C/C(=O)/C=C(O)/C=C/c2ccc(O)c(OC)c2)ccc1O
  red/green cell ratio (normalised): 1.04 (inactive)
[1]
  normalised cell number: 1.02
[2]
  normalised cell number: 1.06

## C/C=C\C(=O)O[C@@H]1[C@H](O)[C@@H](O)CO[C@@H]1C
  red/green cell ratio (normalised): 1.01 (inactive)
[1]
  normalised cell number: 0.99
[2]
  normalised cell number: 0.99

## CC(=O)NCCc1ccc(O)c(-c2c(O)c(O)c3c(c2O)C(=O)c2c(cc(O)c(C(=O)O)c2C(=O)O)C3=O)c1
  red/green cell ratio (normalised): 1.13 (inactive)
[1]
  normalised cell number: 0.95
[2]
  normalised cell number: 1.07

## C[C@@H]1C(=O)NC(Cc2ccccc2)C(=O)N2CCCC[C@H]2C(=O)O[C@H]([C@@H](C)CCCC[C@@H](C)O)C[C@H]1O (stereo not given in full)
  red/green cell ratio (normalised): 0.9 (inactive)
[1]
  normalised cell number: 1.03
[2]
  normalised cell number: 0.93

## COC(=O)C1O[C@H](Sc2ccccc2)[C@@H](OC(=O)c2ccccc2)[C@@H](OC(=O)c2ccccc2)C1O (stereo not given in full)
  red/green cell ratio (normalised): 0.96 (inactive)
[1]
  normalised cell number: 1.05
[2]
  normalised cell number: 1

## O=C(O)C1CCN(C(=O)OCc2ccccc2)CC1
  red/green cell ratio (normalised): 1.04 (inactive)
[1]
  normalised cell number: 0.9
[2]
  normalised cell number: 0.94

## OC[C@H]1O[C@H](OC[C@H]2O[C@@H](O)[C@H](O)[C@@H](O)[C@@H]2O)[C@H](O)[C@@H](O)[C@H]1O
  red/green cell ratio (normalised): 0.93 (inactive)
[1]
  normalised cell number: 0.99
[2]
  normalised cell number: 0.91

## Nc1ncnc2c1ncn2C1C[C@H](O)[C@@H](CO)O1 (stereo not given in full)
  red/green cell ratio (normalised): 0.92 (inactive)
[1]
  normalised cell number: 0.99
[2]
  normalised cell number: 0.91

## Oc1ccc2ccccc2c1Oc1ccc2ccccc2c1
  red/green cell ratio (normalised): 0.92 (inactive)
[1]
  normalised cell number: 0.86
[2]
  normalised cell number: 0.79

## CC(C)=CCC[C@H](C)[C@H]1CC[C@]2(C)C[C@@H]3C(C)=CC(=O)[C@@H]3/C(C=O)=C\C[C@@H]12
  red/green cell ratio (normalised): 0.9 (inactive)
[1]
  normalised cell number: 1.16
[2]
  normalised cell number: 1.04

## O=S(=O)([O-])OC[C@H]1O[C@@](COS(=O)(=O)[O-])(O[C@H]2O[C@H](COS(=O)(=O)[O-])[C@@H](OS(=O)(=O)[O-])[C@H](OS(=O)(=O)[O-])[C@H]2OS(=O)(=O)[O-])[C@@H](OS(=O)(=O)[O-])[C@@H]1OS(=O)(=O)[O-].[Al+3].[Na+].[Na+].[O-2].[O-2].[OH-]
  red/green cell ratio (normalised): 0.81 (inactive)
[1]
  normalised cell number: 1.15
[2]
  normalised cell number: 0.93

## COc1cc(OC)c2c(=O)c(OC)c(-c3ccccc3)oc2c1
  red/green cell ratio (normalised): 0.85 (inactive)
[1]
  normalised cell number: 1.32
[2]
  normalised cell number: 1.13

## CC(=O)OCC1O[C@H](Sc2ccc(C)cc2)[C@@H]2[C@@H](OC(=O)N2C(=O)OCc2ccccc2)C1OC(C)=O (stereo not given in full)
  red/green cell ratio (normalised): 0.78 (inactive)
[1]
  normalised cell number: 1.24
[2]
  normalised cell number: 0.96

## COc1ccc(-c2oc3ccccc3c(=O)c2OC)cc1
  red/green cell ratio (normalised): 0.92 (inactive)
[1]
  normalised cell number: 1.18
[2]
  normalised cell number: 1.08

## Oc1ccc(Oc2cnc3ccc(Cl)cc3n2)cc1
  red/green cell ratio (normalised): 0.74 (inactive)
[1]
  normalised cell number: 1.41
[2]
  normalised cell number: 1.05

## COc1cc([C@@]2(C)[C@@H]3[C@@H](C)CCC[C@@H]3C=C[C@@H]2C)oc(=O)c1C=O
  red/green cell ratio (normalised): 0.92 (inactive)
[1]
  normalised cell number: 1.06
[2]
  normalised cell number: 0.98

## CC(C)C1=CC2=CCC3[C@](C)(CCC[C@]3(C)C(=O)O)C2CC1 (stereo not given in full)
  red/green cell ratio (normalised): 1.12 (inactive)
[1]
  normalised cell number: 0.92
[2]
  normalised cell number: 1.03

## COC(=O)CCC(=O)NC(=O)Cc1ccccc1
  red/green cell ratio (normalised): 0.93 (inactive)
[1]
  normalised cell number: 1.16
[2]
  normalised cell number: 1.08

## OC[C@H]1O[C@@](CO)(O[C@@H]2O[C@H](CO)[C@@H](O)[C@H](O)[C@H]2O)[C@@H](O[C@@H]2O[C@H](CO)[C@@H](O)[C@H](O)[C@H]2O)[C@@H]1O
  red/green cell ratio (normalised): 0.9 (inactive)
[1]
  normalised cell number: 1.13
[2]
  normalised cell number: 1.01

## CC(C)(C)[Si](C)(C)OCC1O[C@H](Sc2ccccc2)[C@H]2NC(=O)O[C@H]2C1O (stereo not given in full)
  red/green cell ratio (normalised): 1.07 (inactive)
[1]
  normalised cell number: 0.97
[2]
  normalised cell number: 1.05

## Nc1nc2ncc(CNc3ccc(C(=O)NC(CCC(=O)O)C(=O)O)cc3)nc2c(=O)[nH]1 (stereo not given)
  red/green cell ratio (normalised): 1.18 (inactive)
[1]
  normalised cell number: 1.04
[2]
  normalised cell number: 1.23

## CC1CC2OC2/C=C/C(O)CC(=O)O1 (stereo not given)
  red/green cell ratio (normalised): 0.97 (inactive)
[1]
  normalised cell number: 1.06
[2]
  normalised cell number: 1.02

## Cc1ccc([C@H](C)CC(=O)N2C(=S)O[C@H]3Cc4ccccc4[C@H]32)cc1
  red/green cell ratio (normalised): 0.95 (inactive)
[1]
  normalised cell number: 1.05
[2]
  normalised cell number: 1

## COC(=O)[C@@H]1C(O)CC[C@H]2CN3CCc4c([nH]c5ccccc45)[C@@H]3C[C@@H]21 (stereo not given in full)
  red/green cell ratio (normalised): 1.2 (inactive)
[1]
  normalised cell number: 0.88
[2]
  normalised cell number: 1.07

## CN(C)c1cccc2c(S(N)(=O)=O)cccc12
  red/green cell ratio (normalised): 1.01 (inactive)
[1]
  normalised cell number: 1.15
[2]
  normalised cell number: 1.16

## COc1cc(N)cc(OC)c1
  red/green cell ratio (normalised): 0.94 (inactive)
[1]
  normalised cell number: 0.97
[2]
  normalised cell number: 0.91

## C[C@@H](Oc1ccc(Oc2ccc3ncc(Cl)nc3c2)cc1)C(=O)O
  red/green cell ratio (normalised): 0.86 (inactive)
[1]
  normalised cell number: 1.19
[2]
  normalised cell number: 1.03

## OCC(O)C(O)C(O)C(O)C(O)CO (stereo not given)
  red/green cell ratio (normalised): 0.95 (inactive)
[1]
  normalised cell number: 0.96
[2]
  normalised cell number: 0.91

## Cc1[nH]cc[n+]1CC1CCC2C(C1=O)c1ccccc1N2C (stereo not given)
  red/green cell ratio (normalised): 0.73 (inactive)
[1]
  normalised cell number: 1.19
[2]
  normalised cell number: 0.87

## Nc1nc(Cl)nc2c1ncn2C1O[C@H](CO)[C@@H](O)[C@@H]1F (stereo not given in full)
  red/green cell ratio (normalised): 1.78 (inactive)
[1]
  normalised cell number: 0.22
[2]
  normalised cell number: 0.39

## CC(C)[C@@H]1CCC(CO)=C[C@@H]1/C=C(\CO)C(=O)O
  red/green cell ratio (normalised): 0.88 (inactive)
[1]
  normalised cell number: 1.29
[2]
  normalised cell number: 1.13

## CC(C)=C1CC[C@]2(C)[C@@H](O)CC[C@H]3[C@](C)(Cc4c[nH]c5ccccc45)[C@@H](C)CC[C@]132
  red/green cell ratio (normalised): 0.86 (inactive)
[1]
  normalised cell number: 1.09
[2]
  normalised cell number: 0.94

## CC(C)CCCC(C)[C@H]1CCC2C3C(=O)C=C4C[C@@H](O)CC[C@]4(C)C3CC[C@@]21C (stereo not given in full)
  red/green cell ratio (normalised): 0.98 (inactive)
[1]
  normalised cell number: 0.98
[2]
  normalised cell number: 0.95

## O=C1C[C@@H](O)[C@]23Oc4ccc(O)c5c4[C@](Oc4cccc1c42)(O3)C1O[C@@H]1[C@H]5O (stereo not given in full)
  red/green cell ratio (normalised): 0.97 (inactive)
[1]
  normalised cell number: 1.1
[2]
  normalised cell number: 1.07
